Tests used:
[1] = biological target: Serine/threonine-protein kinase MRCK beta (Homo sapiens) (UniProt Q9Y5S2); details: at 1 µM
[2] = biological target: Serine/threonine-protein kinase MRCK beta (Homo sapiens) (UniProt Q9Y5S2); details: at 10 µM
[3] = biological target: Ribosomal protein S6 kinase alpha-5 (Homo sapiens) (UniProt O75582); details: at 1 µM
[4] = biological target: Ribosomal protein S6 kinase alpha-5 (Homo sapiens) (UniProt O75582); details: at 10 µM
[5] = biological target: Ribosomal protein S6 kinase alpha-4 (Homo sapiens) (UniProt O75676); details: at 1 µM
Chain of Ribosomal protein S6 kinase alpha-4 (Homo sapiens) (O75676 whole entry, looked up): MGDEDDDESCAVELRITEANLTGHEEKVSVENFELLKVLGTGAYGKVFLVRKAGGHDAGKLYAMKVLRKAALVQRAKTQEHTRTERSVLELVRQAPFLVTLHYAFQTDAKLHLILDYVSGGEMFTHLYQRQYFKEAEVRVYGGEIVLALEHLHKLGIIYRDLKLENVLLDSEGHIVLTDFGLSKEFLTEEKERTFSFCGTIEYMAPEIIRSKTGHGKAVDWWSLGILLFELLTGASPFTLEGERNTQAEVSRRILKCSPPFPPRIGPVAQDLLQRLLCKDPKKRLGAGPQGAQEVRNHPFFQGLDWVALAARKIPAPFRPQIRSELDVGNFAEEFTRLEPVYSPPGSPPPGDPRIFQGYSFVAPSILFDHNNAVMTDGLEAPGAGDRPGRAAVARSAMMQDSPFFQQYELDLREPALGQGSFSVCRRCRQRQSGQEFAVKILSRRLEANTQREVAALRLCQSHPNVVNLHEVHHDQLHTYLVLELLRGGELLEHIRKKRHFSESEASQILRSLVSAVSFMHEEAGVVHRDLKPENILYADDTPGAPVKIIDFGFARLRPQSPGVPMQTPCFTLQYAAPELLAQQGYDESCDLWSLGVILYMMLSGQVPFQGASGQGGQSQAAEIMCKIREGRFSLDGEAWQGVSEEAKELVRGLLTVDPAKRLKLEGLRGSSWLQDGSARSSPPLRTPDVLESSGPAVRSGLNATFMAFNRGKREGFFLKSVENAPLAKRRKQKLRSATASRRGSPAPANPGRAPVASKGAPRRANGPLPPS

[6] = biological target: Ribosomal protein S6 kinase alpha-4 (Homo sapiens) (UniProt O75676); details: at 10 µM
[7] = biological target: SRSF protein kinase 3 (Homo sapiens) (UniProt Q9UPE1); details: at 1 µM
Chain of SRSF protein kinase 3 (Homo sapiens) (Q9UPE1 whole entry): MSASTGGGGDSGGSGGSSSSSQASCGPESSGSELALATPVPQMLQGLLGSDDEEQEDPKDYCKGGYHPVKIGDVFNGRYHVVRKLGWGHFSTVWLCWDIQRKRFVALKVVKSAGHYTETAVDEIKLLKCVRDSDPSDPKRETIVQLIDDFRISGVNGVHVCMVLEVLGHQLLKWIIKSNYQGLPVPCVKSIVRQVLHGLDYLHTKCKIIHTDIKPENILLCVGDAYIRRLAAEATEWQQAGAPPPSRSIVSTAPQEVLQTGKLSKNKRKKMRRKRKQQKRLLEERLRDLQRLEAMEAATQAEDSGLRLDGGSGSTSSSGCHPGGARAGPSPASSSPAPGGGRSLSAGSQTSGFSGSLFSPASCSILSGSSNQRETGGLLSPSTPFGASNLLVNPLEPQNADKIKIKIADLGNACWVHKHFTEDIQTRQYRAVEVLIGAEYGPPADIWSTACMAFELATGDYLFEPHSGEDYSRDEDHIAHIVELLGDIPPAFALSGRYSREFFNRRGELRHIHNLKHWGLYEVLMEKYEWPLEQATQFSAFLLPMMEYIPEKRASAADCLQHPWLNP

[8] = biological target: SRSF protein kinase 3 (Homo sapiens) (UniProt Q9UPE1); details: at 10 µM
[9] = biological target: T1, Serine/threonine-protein kinase 4 (Homo sapiens) (UniProt Q13043); details: at 1 µM
T1 sequence (whole entry): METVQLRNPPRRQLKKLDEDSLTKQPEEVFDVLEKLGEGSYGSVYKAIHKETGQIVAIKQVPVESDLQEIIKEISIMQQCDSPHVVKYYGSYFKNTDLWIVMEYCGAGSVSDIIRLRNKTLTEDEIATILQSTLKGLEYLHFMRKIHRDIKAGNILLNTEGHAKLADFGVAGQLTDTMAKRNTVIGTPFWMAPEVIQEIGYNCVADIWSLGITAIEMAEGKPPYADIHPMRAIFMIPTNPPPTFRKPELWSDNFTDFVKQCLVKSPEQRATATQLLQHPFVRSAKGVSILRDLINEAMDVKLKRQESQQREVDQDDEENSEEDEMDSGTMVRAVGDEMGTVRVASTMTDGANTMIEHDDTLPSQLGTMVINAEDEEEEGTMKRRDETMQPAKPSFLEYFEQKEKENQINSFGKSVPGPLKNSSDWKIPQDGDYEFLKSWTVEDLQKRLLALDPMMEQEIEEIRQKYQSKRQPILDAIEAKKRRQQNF

[10] = biological target: T1, Serine/threonine-protein kinase 4 (Homo sapiens); details: at 10 µM
[11] = biological target: T2, Serine/threonine-protein kinase 3 (Homo sapiens) (UniProt Q13188); details: at 1 µM
T2 sequence (whole entry): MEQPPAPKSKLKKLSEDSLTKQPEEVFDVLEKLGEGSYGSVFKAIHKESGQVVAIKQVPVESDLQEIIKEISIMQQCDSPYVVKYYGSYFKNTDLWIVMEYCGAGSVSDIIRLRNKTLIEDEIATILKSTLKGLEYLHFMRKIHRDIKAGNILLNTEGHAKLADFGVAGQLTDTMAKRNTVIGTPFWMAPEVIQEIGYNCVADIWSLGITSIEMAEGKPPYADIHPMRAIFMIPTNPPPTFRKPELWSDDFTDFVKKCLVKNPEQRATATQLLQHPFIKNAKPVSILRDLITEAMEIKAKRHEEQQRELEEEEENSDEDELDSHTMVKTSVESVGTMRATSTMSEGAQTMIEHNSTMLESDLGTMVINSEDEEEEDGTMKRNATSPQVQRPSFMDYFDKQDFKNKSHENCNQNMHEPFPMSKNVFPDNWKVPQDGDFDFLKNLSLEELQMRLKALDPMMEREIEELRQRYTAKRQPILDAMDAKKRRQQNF

[12] = biological target: T2, Serine/threonine-protein kinase 3 (Homo sapiens); details: at 10 µM
[13] = biological target: Serine/threonine-protein kinase 24 (Homo sapiens) (UniProt Q9Y6E0); details: at 1 µM
Chain of Serine/threonine-protein kinase 24 (Homo sapiens) (Q9Y6E0 whole entry, looked up): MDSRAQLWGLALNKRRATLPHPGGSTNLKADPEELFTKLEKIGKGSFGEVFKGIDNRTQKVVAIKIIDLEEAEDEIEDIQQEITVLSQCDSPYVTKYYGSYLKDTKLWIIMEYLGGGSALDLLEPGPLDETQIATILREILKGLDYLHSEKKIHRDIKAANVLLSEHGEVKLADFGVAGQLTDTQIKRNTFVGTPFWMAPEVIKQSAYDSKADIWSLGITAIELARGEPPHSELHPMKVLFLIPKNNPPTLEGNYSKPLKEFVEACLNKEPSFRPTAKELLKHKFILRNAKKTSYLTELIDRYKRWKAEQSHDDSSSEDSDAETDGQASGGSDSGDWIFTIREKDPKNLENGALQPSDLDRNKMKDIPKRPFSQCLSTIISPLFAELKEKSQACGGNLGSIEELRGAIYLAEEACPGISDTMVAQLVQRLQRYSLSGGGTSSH

[14] = biological target: Serine/threonine-protein kinase 24 (Homo sapiens) (UniProt Q9Y6E0); details: at 10 µM
[15] = biological target: T3, Tyrosine-protein kinase Mer (Homo sapiens) (UniProt Q12866); details: at 1 µM
T3 sequence (whole entry): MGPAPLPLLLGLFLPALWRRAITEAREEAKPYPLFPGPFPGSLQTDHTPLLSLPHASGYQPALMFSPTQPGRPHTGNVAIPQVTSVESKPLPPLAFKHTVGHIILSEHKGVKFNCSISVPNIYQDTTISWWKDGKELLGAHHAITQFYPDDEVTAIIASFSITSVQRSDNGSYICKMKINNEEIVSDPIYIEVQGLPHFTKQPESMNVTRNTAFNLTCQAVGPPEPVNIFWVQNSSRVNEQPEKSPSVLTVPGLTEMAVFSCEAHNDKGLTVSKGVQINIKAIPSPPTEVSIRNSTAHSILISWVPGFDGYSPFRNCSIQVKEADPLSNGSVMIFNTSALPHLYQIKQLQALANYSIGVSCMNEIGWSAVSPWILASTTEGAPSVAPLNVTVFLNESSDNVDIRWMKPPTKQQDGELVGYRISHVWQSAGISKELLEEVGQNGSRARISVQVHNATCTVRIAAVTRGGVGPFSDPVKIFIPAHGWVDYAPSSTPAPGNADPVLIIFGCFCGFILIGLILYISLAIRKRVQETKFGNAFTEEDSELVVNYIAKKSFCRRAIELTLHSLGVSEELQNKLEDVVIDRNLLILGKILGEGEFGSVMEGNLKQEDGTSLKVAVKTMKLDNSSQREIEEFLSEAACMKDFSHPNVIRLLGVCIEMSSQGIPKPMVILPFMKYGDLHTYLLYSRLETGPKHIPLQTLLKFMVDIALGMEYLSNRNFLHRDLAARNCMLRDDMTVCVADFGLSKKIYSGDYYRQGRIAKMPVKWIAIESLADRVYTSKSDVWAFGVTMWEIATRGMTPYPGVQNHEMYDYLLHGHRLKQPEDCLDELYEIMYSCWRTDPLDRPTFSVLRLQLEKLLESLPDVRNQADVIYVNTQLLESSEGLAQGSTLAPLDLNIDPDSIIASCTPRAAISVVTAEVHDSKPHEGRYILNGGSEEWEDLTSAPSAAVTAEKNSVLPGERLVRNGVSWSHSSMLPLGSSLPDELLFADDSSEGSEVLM

[16] = biological target: T3, Tyrosine-protein kinase Mer (Homo sapiens); details: at 10 µM
[17] = biological target: Hepatocyte growth factor receptor (Homo sapiens) (UniProt P08581); details: at 1 µM
Chain of Hepatocyte growth factor receptor (Homo sapiens) (P08581 whole entry): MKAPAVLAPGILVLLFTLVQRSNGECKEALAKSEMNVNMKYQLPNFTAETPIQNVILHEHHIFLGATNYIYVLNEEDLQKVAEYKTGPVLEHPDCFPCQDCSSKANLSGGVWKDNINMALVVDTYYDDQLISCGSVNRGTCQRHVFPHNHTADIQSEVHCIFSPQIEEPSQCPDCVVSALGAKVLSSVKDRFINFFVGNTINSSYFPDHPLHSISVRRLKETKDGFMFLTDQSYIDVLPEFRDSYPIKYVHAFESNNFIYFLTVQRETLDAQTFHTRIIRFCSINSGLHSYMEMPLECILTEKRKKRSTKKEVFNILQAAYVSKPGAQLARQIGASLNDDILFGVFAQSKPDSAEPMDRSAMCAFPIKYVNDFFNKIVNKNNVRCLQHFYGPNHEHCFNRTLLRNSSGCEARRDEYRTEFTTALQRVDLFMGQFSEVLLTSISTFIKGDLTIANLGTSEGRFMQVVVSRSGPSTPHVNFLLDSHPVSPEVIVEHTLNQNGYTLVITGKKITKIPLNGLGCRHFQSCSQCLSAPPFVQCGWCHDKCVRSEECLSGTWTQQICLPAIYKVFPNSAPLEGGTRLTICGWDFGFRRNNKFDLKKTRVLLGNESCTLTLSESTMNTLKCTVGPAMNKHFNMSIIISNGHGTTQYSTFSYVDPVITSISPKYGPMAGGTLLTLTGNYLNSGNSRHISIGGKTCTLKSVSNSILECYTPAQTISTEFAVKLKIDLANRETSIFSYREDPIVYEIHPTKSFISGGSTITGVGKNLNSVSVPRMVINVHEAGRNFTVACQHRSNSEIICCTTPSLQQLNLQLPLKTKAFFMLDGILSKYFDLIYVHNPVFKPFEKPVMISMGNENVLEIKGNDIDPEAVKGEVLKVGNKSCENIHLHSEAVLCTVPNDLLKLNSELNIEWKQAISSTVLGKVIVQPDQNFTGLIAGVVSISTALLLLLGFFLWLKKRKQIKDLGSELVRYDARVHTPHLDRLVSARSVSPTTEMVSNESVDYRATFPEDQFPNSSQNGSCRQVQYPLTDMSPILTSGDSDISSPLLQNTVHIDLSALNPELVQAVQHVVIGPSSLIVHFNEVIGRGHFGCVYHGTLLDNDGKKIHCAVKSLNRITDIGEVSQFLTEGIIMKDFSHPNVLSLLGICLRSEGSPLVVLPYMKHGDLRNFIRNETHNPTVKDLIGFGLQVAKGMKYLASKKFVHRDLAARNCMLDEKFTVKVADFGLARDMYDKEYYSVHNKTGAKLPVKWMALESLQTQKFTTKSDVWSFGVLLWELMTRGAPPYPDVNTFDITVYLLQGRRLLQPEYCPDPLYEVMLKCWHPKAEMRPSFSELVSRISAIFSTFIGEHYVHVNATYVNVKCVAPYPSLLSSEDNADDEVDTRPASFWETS

[18] = biological target: Hepatocyte growth factor receptor (Homo sapiens) (UniProt P08581); details: at 10 µM
[19] = biological target: MAP kinase-interacting serine/threonine-protein kinase 2 (Homo sapiens) (UniProt Q9HBH9); details: at 1 µM
Chain of MAP kinase-interacting serine/threonine-protein kinase 2 (Homo sapiens) (Q9HBH9 whole entry, looked up): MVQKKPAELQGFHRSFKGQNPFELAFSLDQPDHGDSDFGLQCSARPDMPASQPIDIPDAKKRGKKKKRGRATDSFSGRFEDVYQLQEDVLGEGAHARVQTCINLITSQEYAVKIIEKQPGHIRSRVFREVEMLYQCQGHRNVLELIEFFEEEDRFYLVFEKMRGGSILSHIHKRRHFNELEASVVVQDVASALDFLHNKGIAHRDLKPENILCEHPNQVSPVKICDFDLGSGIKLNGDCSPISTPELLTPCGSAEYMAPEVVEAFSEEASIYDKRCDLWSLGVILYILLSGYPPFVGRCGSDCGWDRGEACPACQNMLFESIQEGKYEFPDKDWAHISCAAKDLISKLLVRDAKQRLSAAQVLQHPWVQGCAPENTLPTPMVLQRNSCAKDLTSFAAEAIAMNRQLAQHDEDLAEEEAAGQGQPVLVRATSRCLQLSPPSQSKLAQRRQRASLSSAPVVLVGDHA

[20] = biological target: MAP kinase-interacting serine/threonine-protein kinase 2 (Homo sapiens) (UniProt Q9HBH9); details: at 10 µM

Chain of Ribosomal protein S6 kinase alpha-5 (Homo sapiens) (O75582 whole entry, looked up): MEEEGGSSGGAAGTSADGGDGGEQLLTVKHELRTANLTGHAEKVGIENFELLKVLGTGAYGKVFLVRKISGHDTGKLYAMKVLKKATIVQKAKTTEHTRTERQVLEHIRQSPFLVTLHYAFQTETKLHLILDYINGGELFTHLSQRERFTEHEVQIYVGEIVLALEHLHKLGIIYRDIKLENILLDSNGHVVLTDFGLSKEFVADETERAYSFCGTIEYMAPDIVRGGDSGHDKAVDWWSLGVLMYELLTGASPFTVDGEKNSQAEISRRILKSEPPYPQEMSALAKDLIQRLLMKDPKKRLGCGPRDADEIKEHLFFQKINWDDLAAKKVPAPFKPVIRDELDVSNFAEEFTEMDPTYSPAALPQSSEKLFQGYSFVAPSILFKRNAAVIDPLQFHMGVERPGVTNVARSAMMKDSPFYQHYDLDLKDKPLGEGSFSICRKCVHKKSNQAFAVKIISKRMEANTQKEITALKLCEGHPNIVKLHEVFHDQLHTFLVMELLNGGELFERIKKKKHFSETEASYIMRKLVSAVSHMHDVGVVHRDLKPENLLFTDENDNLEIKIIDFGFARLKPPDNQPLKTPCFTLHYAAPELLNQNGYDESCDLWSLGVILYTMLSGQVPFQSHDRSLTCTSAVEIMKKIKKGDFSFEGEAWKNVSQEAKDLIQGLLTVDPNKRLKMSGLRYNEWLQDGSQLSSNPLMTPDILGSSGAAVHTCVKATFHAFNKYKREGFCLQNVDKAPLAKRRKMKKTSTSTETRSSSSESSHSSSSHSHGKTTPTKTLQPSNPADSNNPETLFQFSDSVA

SMILES | residual activity [1] [%] | residual activity [2] [%] | residual activity [3] [%] | residual activity [4] [%] | residual activity [5] [%] | residual activity [6] [%] | residual activity [7] [%] | residual activity [8] [%] | residual activity [9] [%] | residual activity [10] [%] | residual activity [11] [%] | residual activity [12] [%] | residual activity [13] [%] | residual activity [14] [%] | residual activity [15] [%] | residual activity [16] [%] | residual activity [17] [%] | residual activity [18] [%] | residual activity [19] [%] | residual activity [20] [%]
COc1ccc(S(=O)(=O)N(CCO)c2ccccc2CN(C)C/C=C/c2ccc(Cl)cc2)cc1 | 98 | 78 | 115 | 114 | 96 | 85 | 102 | 104 | 107 | 90 | 99 | 78 | 78 | 69 | 93 | 83 | 113 | 120 | 106 | 96
CC(=O)O/N=C1\C(=C2\C(=O)Nc3cc(Br)ccc32)Nc2ccccc21 | 96 | 91 | 99 | 85 | 100 | 74 | 96 | 102 | 50 | 23 | 65 | 18 | 85 | 74 | 39 | 6 | 89 | 81 | 101 | 92
O=C1NC(=O)/C(=C/c2ccc3c(c2)OC(F)(F)O3)S1 | 106 | 85 | 133 | 112 | 105 | 97 | 100 | 74 | 100 | 107 | 106 | 102 | 60 | 70 | 110 | 95 | 87 | 78 | 109 | 96
CCOc1cc2ncnc(Nc3cccc(Br)c3)c2cc1OCC | 84 | 72 | 117 | 101 | 105 | 88 | 113 | 76 | 83 | 61 | 103 | 71 | 61 | 47 | 84 | 31 | 58 | 33 | 21 | 7
O=c1c2ccccc2[nH]c(=S)n1CCN1CCC(=C(c2ccc(F)cc2)c2ccc(F)cc2)CC1 | 94 | 86 | 127 | 104 | 110 | 97 | 103 | 89 | 93 | 101 | 120 | 93 | 71 | 69 | 106 | 88 | 136 | 89 | 112 | 103
CO[C@H]1C[C@@H]2CC[C@@H](C)[C@@](O)(O2)C(=O)C(=O)N2CCCC[C@H]2C(=O)O[C@H]([C@H](C)C[C@@H]2CC[C@@H](O)[C@H](OC)C2)CC(=O)[C@H](C)/C=C(\C)[C@@H](O)[C@@H](OC)C(=O)[C@H](C)C[C@H](C)/C=C/C=C/C=C/1C | 95 | 104 | 123 | 110 | 87 | 105 | 105 | 88 | 93 | 97 | 94 | 84 | 64 | 76 | 101 | 93 | 95 | 105 | 105 | 88
C[C@@H](N)[C@H]1CC[C@H](C(=O)Nc2ccncc2)CC1 | 95 | 69 | 90 | 50 | 82 | 58 | 96 | 98 | 105 | 79 | 111 | 105 | 98 | 92 | 93 | 101 | 132 | 131 | 106 | 77
O=C1NC(=O)c2cc(Nc3ccc(F)cc3)c(Nc3ccc(F)cc3)cc21 | 79 | 64 | 128 | 93 | 97 | 91 | 106 | 84 | 92 | 100 | 100 | 68 | 68 | 54 | 105 | 93 | 89 | 59 | 106 | 86
O=[N+]([O-])c1ccc(-c2nc(-c3ccc(F)cc3)c(-c3ccncc3)[nH]2)cc1 | 91 | 89 | 108 | 119 | 87 | 85 | 105 | 104 | 74 | 114 | 110 | 99 | 83 | 82 | 101 | 107 | 128 | 98 | 109 | 106
Cc1cc2ncc(-c3ccccc3)nc2cc1C | 92 | 88 | 134 | 103 | 92 | 103 |  | 87 |  | 125 | 88 | 95 | 65 | 83 | 107 | 90 | 87 | 134 |  | 
CN(C)CCCn1cc(C2=C(c3c[nH]c4ccccc34)C(=O)NC2=O)c2ccccc21 |  | 40 | 24 | 4 | 18 | 3 | 113 | 55 | 40 | 9 | 73 | 17 | 27 | 7 | 60 | 11 |  | 58 |  | 
N#CCCc1ccc2c(c1)-c1[nH]c3ccc([N+](=O)[O-])cc3c1CC(=O)N2 | 9 | 6 |  |  |  | 79 |  |  | 10 | 6 | 27 | 7 | 37 | 12 |  |  |  |  | 72 | 42
O=Nc1c(-c2c(O)[nH]c3ccccc23)[nH]c2ccccc12 | 106 | 103 | 61 | 21 | 32 | 4 | 85 | 46 | 8 | 2 | 6 | 0 | 42 | 10 | -2 | -3 | 86 | 13 | 62 | 18
CNc1cc2c(Nc3cccc(Br)c3)ncnc2cn1 | 86 | 84 | 133 | 110 | 104 | 109 | 99 | 25 | 95 | 102 | 103 | 88 | 76 | 86 | 96 | 84 | 89 | 73 | 21 | 12

From ChEMBL document CHEMBL2218924, “A broad activity screen in support of a chemogenomic map for kinase signalling research and drug discovery” (Biochem J, 2013)
